Drawing on PubChem BioAssay AID504848 (National Center for Advancing Translational Sciences (NCATS), 2011), this text covers Potency for 89 compounds.

Each structure is given as a SMILES string. About 1,400 (61%) of roughly 2,300 compounds were called active. Inconclusive results (about 29%) are left out. Calls follow the shape of the dose curve; as a rule, active = well fitted inhibition curve with a large enough effect; inconclusive = small, poorly fitted or top-dose-only effect, or effect the other way; inactive = no such curve, though single readings can be large or run the other way. So high a share suggests a set chosen from earlier hits. The list shows a part of the results.
Potency is read from the fitted curve at half-maximal effect.

The experiment in a line: Confirmation screen for delayed death inhibitors of the malarial parasite plastid, 96 hour incubation. Also: nearly all actives have a fitted effect of over 60% in size. The conditions noted are these: P. falciparum luciferase growth in erythrocytes; series mostly up to 28.7 µM. From the text: The goal of this screen is to discover new antimalarial compounds that act by inhibiting the development of the apicoplast in the malarial parasite Plasmodium falciparum. The biochemical processes that make this organelle essential for erythrocytic stage parasites are not well understood. However, antibiotics, such as azithromycin and tetracycline, which target the apicoplast translational machinery, have a potent antimalarial effect. […] We have developed a cell-based assay that measures parasite growth based on the expression of an integrated copy of a firefly luciferase reporter. To detect small molecules that cause this "delayed death phenotype, erythrocytes infected with the luciferase-expressing parasites were incubated with compounds for either one or two generations, corresponding to 48 and 96 hours, respectively. Compounds that inhibit parasite growth in the second generation, but not the first, should be enriched in antimalarials that target the apicoplast. Growth inhibition is detected by a decrease in luciferase activity. MLPCN Grant: R21 NS059500 Assay Provider: David Fidock and Eric Ekland, Columbia University Keywords: NIH Roadmap, MLPCN, MLI, MLSMR, qHTS, NCGC, qHTS, malaria, luciferase, viability
Four microliters of culture medium (RPMI 1640 with 0.5% w/v Albumax (GIBCO), 24 mM sodium bicarbonate and 10 ug/mL gentamycin) were dispensed by a Multi-drop Combi into white solid 1536-well plates (Grenier) and 23 nL compound was added by a pin tool. Four microliters of infected erythrocytes (2% hematocrit, 0.1% parasitemia final concentration) in culture medium were dispensed and the plates incubated for 96 hours at 37 C in 5% CO2. Two microliters of luciferase detection reagent was added and luminescence was detected by a ViewLux (PerkinElmer) reader
Turning to `COc1ccc2c(c1)c(C(=O)N/N=C/c1ccc(OC)c(OC)c1)c(C)n2C`, the Potency is 8.91 µM (active).
On to `O=C1NC(=S)S/C1=C\C=C\c1ccc([N+](=O)[O-])o1`, for which the Potency is 2 µM (active).
The result for `COC(=O)CCC(=O)OC1(C)C(=O)C=C2C=C(C3CC3)N(CCCOC(C)C)C=C2C1=O` (centres undefined) reads 1.12 µM (active); that for `Cc1cccc2c1NC(=O)/C2=C\C(=O)c1cccs1`, “inactive”; that for `Cc1cccc(/C=C/C(=O)c2ccc(NC3=NCCCS3)cc2)c1`, 11.2 µM (active).
The result for `COc1ccc(NC(=O)CCCn2cc([N+](=O)[O-])cn2)cc1` reads “inactive”; that for `COc1ccc(CN2CCN(C(=O)CCC(=O)Nc3nnc(C4CCCCC4)s3)CC2)cc1F`, 10 µM (active).
The result for `Oc1ccc(-c2n[nH]c(=S)n2-c2ccc3c(c2)OCCO3)c(O)c1` reads 0.355 µM (active); that for `CCCCn1c(=O)[nH]c(=O)c2c1nc(Cn1ncc(Cl)c(Cl)c1=O)n2CCC`, 10 µM (active); that for `Cc1cccc(NC(=O)c2cn(-c3ccccc3)nc2-c2ccccc2)c1`, 14.1 µM (active).
With `CC(C)(C)OC(=O)CNC(=O)c1[nH]cnc1C(=O)NC1CCN(C(=O)OC(C)(C)C)CC1`, the Potency is 12.6 µM (active).
To `C[C@@H](CN1C2=NC[C@H](Cc3ccc(O)cc3)N2C[C@H]1Cc1ccc(O)cc1)NC(=O)CCC1CCCCC1` belongs 5.62 µM (active); to `Cc1nn(-c2ccccc2)c(N2CCCC2)c1/C=N/NC(=S)Nc1ccccc1F`, 12.6 µM (active); to `O=S(=O)(Nc1ccc(O)c(Sc2nc3ccccc3s2)c1)c1cccc2ccccc12`, 12.6 µM (active).
The result for `CCc1ccc(OCCNC(=O)c2ccccc2SCc2ccccc2)cc1` reads 12.6 µM (active); that for `CN(c1ccccc1)S(=O)(=O)c1ccc(NC(=O)c2nc(S(C)(=O)=O)ncc2Cl)cc1`, “inactive”; that for `NC1=NC[C@@H](Cc2ccc(O)cc2)N1CCc1cccc(F)c1`, 3.98 µM (active).
The result for `O=C(CCN1C(=O)/C(=C/c2ccccc2)SC1=S)N[C@@H](CO)Cc1ccccc1` reads 12.6 µM (active); that for `CC(C)C[C@H](NC(=O)c1nc[nH]c1C(=O)N(C)Cc1ccccc1)C(=O)OC(C)(C)C`, 10 µM (active).
Take `COc1ccc2nc3cc(Cl)ccc3c(Nc3cc(C(C)C)c(O)cc3C)c2c1`: the Potency is 0.0251 µM (active).
`CSc1ccccc1NC(=O)CN1CCN(S(=O)(=O)c2ccccc2[N+](=O)[O-])CC1`: the Potency was 12.6 µM (active).
As for `COc1cccc(NC(=O)CSc2ccc3nnc(CCNC(=O)c4ccccc4)n3n2)c1`, the Potency result was “inactive”.
The result for `CN1CCN(c2ncnc3c2c(-c2ccccc2)cn3-c2ccc(F)cc2)CC1` reads 11.2 µM (active); that for `CC(=O)N1CCN(S(=O)(=O)c2cccc(C(=O)NCCC3=CCCCC3)c2)CC1`, 12.6 µM (active).
To `CCCOc1ccccc1/C=C1\SC(N2CCCCC2)=NC1=O` belongs 0.891 µM (active); to `CC1CN(C(=O)N2c3ccccc3Sc3ccccc32)CC(C)O1` (centres undefined), 10 µM (active); to `CC1CCN(C(=O)Cn2cc(C(=O)c3ccco3)c3ccccc32)CC1`, 14.1 µM (active).
The result for `Cc1cc(C)n(-c2ccc(C(=O)Nc3ccc(S(=O)(=O)NCc4ccco4)cc3)cc2)n1` reads 8.91 µM (active).
With `CCOC(=O)C1CCN(C(=O)CCc2nnc3ccc(NCc4ccco4)nn23)CC1`, the Potency is 5.01 µM (active).
To `Cc1[nH]c(=O)c(C(=O)/C=C/c2ccccc2)c2c1CCCC2` belongs 4.47 µM (active); to `O=C(CN1CCOCC1)NNc1c2ccccc2nc2ccccc12`, 12.6 µM (active).
The result for `Cc1ccc(C)c(-c2cc(C(=O)Nc3nccs3)c3ccccc3n2)c1` reads 1.12 µM (active); that for `Cc1cccc(N2CCN(C(=O)C3CCN(c4ncnc5c4nc4n5CCCCC4)CC3)CC2)c1C`, 11.2 µM (active).
The result for `CC[C@@H](C(=O)[C@@H](C)[C@@H](O)[C@H](C)CCc1ccc(C)c(O)c1C(=O)O)[C@H]1O[C@](CC)([C@H]2CC[C@](O)(CC)[C@H](C)O2)C[C@@H]1C` reads 0.631 µM (active).
`Cc1c(NC(=O)C(C)Sc2nccn2C)c(=O)n(-c2ccccc2)n1C` (centres undefined): the Potency entry is “inactive”.
In the case of `Cc1cc(C)c(OCC(O)CNC(C)(C)C)c(C)c1` (centres undefined), the Potency was 7.08 µM (active).
The result for `NC(=O)COc1ccc(C(=O)/C=C2/C(=O)Nc3ccccc32)cc1` reads “inactive”.
To `C(=C\c1nc(N2CCCCCC2)c2ccccc2n1)/c1ccccc1` belongs 6.31 µM (active); to `Oc1ccc(Cl)cc1CNc1cnc2ccccc2c1`, 11.2 µM (active); to `Cc1ccc(C2(C)NC(=O)N(CC(=O)N3CCN(S(=O)(=O)c4cccc(F)c4)CC3)C2=O)cc1` (centres undefined), 7.08 µM (active).
To `CCc1ccc(-c2cn(C3CCCCC3)c(=S)[nH]2)cc1` belongs 6.31 µM (active); to `CC(C)CN1C2CCCC1CC(NC(=S)NCc1ccco1)C2` (centres undefined), 10 µM (active); to `C[C@H]1CN=C2N(CCNC(=O)CCC3CCCCC3)[C@H](Cc3ccc(O)cc3)CN21`, 6.31 µM (active).
`COc1ccc(NC(=O)CSc2ccc(-c3ccco3)nn2)c(OC)c1`: the Potency is 11.2 µM (active).
For the compound `CCc1nc(SCC(=O)N2c3ccccc3CC2C)c2c(C)c(C)sc2n1` (centres undefined), the Potency was 11.2 µM (active).
On to `COCCN1CCCC(CNCc2cn(C)nc2-c2ccc(Oc3ccccc3)cc2)C1` (centres undefined), for which the Potency is 7.08 µM (active).
The result for `O=C(Oc1nsnc1N1CCCCC1)N1CCOCC1` reads 10 µM (active).
As for `COc1cc2c(cc1NC(=O)c1ccc(C(C)(C)C)cc1)CCCC2`, the Potency is 12.6 µM (active).
`CCC(=O)Nc1cccc(C(=O)/C=C/c2ccccc2)c1`: the Potency was 12.6 µM (active).
To `O=C(Nc1ccc(N2CCOCC2)c(Cl)c1)c1cc2ccccc2o1` belongs 2.82 µM (active); to `CN1C(=O)c2ccccc2N(C)C1c1cccc(O)c1` (centres undefined), 15.8 µM (active).
To `CCCCN(CCCNC(=O)C1CCN(C(=O)c2cc3sccc3n2C)CC1)Cc1ccccc1` belongs 0.562 µM (active).
The result for `Cc1cc2nsnc2c(S(=O)(=O)N2CCN(C)CC2)c1C` reads “inactive”; that for `Cc1ccc(Cl)cc1N1CCN(Cc2nc3c(c(=O)[nH]c(=O)n3C)n2CCc2ccccc2)CC1`, 3.98 µM (active); that for `COCCNC(=O)CCCCCN1C(=O)CCC1=O`, “inactive”.
Consider `C=CCOc1ccc(/C=C\c2nc(O)c([N+](=O)[O-])c(=O)[nH]2)cc1OC`, for which the Potency is 12.6 µM (active).
As for `CCOC(=O)C1=C(NC(=S)NC(=O)c2ccccc2)c2ccccc2CC1(C)CC` (centres undefined), the Potency is 11.2 µM (active).
As to `COc1cccc(CNc2cc(C)ccn2)c1O`, the Potency was 7.94 µM (active).
To `COc1ccc(OCCOc2ccc(S(=O)(=O)N3CCCC3)cc2C(N)=O)cc1` belongs 10 µM (active).
With `CCOC(=O)C1=C(C)NC(C)=C(C(=O)OCC)C1c1cc(N)ccc1OC(F)F`, the Potency was 5.62 µM (active).
Turning to `CN(C)c1ccc(CNc2ncnc3sccc23)cc1`, the Potency result is “inactive”.
The result for `Cc1c(CN2CCC(CO)(CCOc3ccccc3)CC2)[nH]c2ccc(Cl)cc12` reads 5.62 µM (active).
The result for `CCOc1ccc(/C=C/[N+](=O)[O-])c2ccccc12` reads 15.8 µM (active).
To `COc1ccc(NC(=O)CN2CCN(S(=O)(=O)c3ccc(Br)cc3)CC2)c(OC)c1` belongs 7.94 µM (active); to `Cc1cccc(N(C)C(=O)CN(C)S(=O)(=O)c2ccc3c(c2)c(=O)n(C)c(=O)n3C)c1`, 12.6 µM (active).
Turning to `COC(=O)Nc1ccc2c(c1)N(C(=O)CCCl)c1ccccc1S2`, the Potency was 12.6 µM (active).
To `CCNC(=O)NC(=O)C(C)OC(=O)c1oc2ccccc2c1CSC1CCCCC1` (centres undefined) belongs “inactive”; to `C=CCNC(=O)c1oc2ccc(S(=O)(=O)N3CCCCC3)cc2c1C`, 11.2 µM (active).
The result for `CN(C)S(=O)(=O)c1cc(NC(=O)C2=COCCO2)ccc1Cl` reads 10 µM (active); that for `Cc1ccc(-n2c(-c3ccc(Cl)cc3)c[n+]3c2CCC3)cc1`, 0.0398 µM (active).
The result for `COc1cccc(CN2CCN(c3nc4nonc4nc3N3CCCCC3)CC2=O)c1` reads 1.78 µM (active); that for `Cc1cccc(C)c1OCc1cc(C(=O)N(C)Cc2nc3ccccc3[nH]2)no1`, 14.1 µM (active); that for `CC1CCC/C=C/C(=O)c2c(O)cc(O)cc2CC(=O)O1` (centres undefined), 5.01 µM (active).
Take `O=C(NC1CCCCC1)N1CCN(c2ccc([N+](=O)[O-])cc2)CC1`: the Potency was 12.6 µM (active).
The result for `CSc1ccc(CNC(=O)C(C)n2nc(C)c3c(C)n(-c4ccccc4)nc3c2=O)cc1` (centres undefined) reads 11.2 µM (active); that for `O=[N+]([O-])c1c(Nc2ccccc2O)cc(Cl)c2nonc12`, 3.55 µM (active); that for `N#Cc1cc(S(=O)(=O)c2ccccc2)c(N)[nH]c1=O`, “inactive”.
In the case of `Cc1nn(-c2ccccc2)c(N2CCCC2)c1/C=N/NC(=O)c1ccccc1O`, the Potency is 3.98 µM (active).
To `Cc1cc(=O)oc2ccc(OCC(=O)N3CCc4ccccc43)cc12` belongs 6.31 µM (active); to `O=C(CSc1cccc2cccnc12)N/N=C/c1cccnc1`, 12.6 µM (active); to `Cc1cccc(-c2c(NC(=O)c3ccco3)oc3ccc(Cl)cc3c2=O)c1`, “inactive”.
To `O=C(CSc1nnc(-c2ccco2)o1)N1c2ccccc2CCc2ccccc21` belongs 7.94 µM (active); to `Cc1ccc(/C=N/NC(=O)CSc2nc3ccccc3c(=O)n2-c2ccccc2C)s1`, 6.31 µM (active); to `Cc1ccc(NC2=CC(=O)CC(C)(C)C2)cc1Cl`, 12.6 µM (active).
To `CCOC(=O)c1c[nH]c2cc(OCC(C)C)c(OCC(C)C)cc2c1=O` belongs 0.178 µM (active); to `O=C(Nc1nc(-c2ccccn2)cs1)C1COc2ccccc2O1` (centres undefined), 6.31 µM (active).
As to `O=C(O)c1nn(CCSc2ccccc2F)c(=O)c2ccccc12`, the Potency entry was “inactive”.
The result for `CCC1S/C(=N/N=C/c2ccco2)N(Cc2ccccc2C)C1=O` (centres undefined) reads 10 µM (active).
To `Nc1nnnn1/N=C/C(Br)=C/c1ccccc1` belongs 12.6 µM (active).
